From the supplement of paper PMC13380429

Test system: Vero E6 infected with SARS-CoV-2
Test: inhibition of SARS-CoV-2 cytopathic effect; higher = more antiviral protection, active = above 15
Conditions: 48 h

Measured: inhibition of SARS-CoV-2 cytopathic effect

COc1ccc2nc(NC(=O)Nc3ccccc3)sc2c1 [frentizole]
inactive: 1 nM -3.36% | 8.33 nM 0.96% | 100 nM -1.31% | 833.33 nM -1.35% | 10000 nM 1.78%

CC(C)NCC(O)COc1ccc(COCCOC(C)C)cc1 (stereo not given) [bisoprolol]
inactive: 1 nM -5.27% | 8.33 nM -2.6% | 100 nM -2.42% | 833.33 nM -3.57% | 10000 nM -3.25%

C#C[C@]1(O)CC[C@H]2[C@@H]3CCC4=C(CCC(=O)C4)[C@H]3CC[C@@]21C [noretynodrel]
inactive: 1 nM 0.57% | 8.33 nM 0.96% | 100 nM 1.22% | 833.33 nM -5.6% | 10000 nM 0.57%

O=C(NCCCN1CCC2(CC1)OCc1ccccc12)[C@H]1CCCN1Cc1ccccc1
inactive: 1 nM -4.44% | 8.33 nM -4.12% | 100 nM -5.12% | 833.33 nM -1.81% | 10000 nM 0.56%

N[C@@H](Cc1c[nH]c2ccccc12)C(=O)O [tryptophan]
inactive: 1 nM -6.32% | 8.33 nM -7.31% | 100 nM -3.29% | 833.33 nM -4.07% | 10000 nM -10.4%

CC(C)NCC(O)c1cc(O)cc(O)c1 (stereo not given) [metaproterenol]
inactive: 1 nM -0.95% | 8.33 nM 3.21% | 100 nM 0.75% | 833.33 nM -1.4% | 10000 nM 0.75%

c1cc2c(c(N3CCNCC3)c1)OCCO2 [eltoprazine]
inactive: 1 nM 3.51% | 8.33 nM 2.36% | 100 nM 2.47% | 833.33 nM -1.11% | 10000 nM -4.55%

CC(C)C(=O)Oc1ccc(CO)cc1[C@H](CCN(C(C)C)C(C)C)c1ccccc1 [fesoterodine]
inactive: 1 nM -1.73% | 8.33 nM -0.18% | 100 nM -0.25% | 833.33 nM -2.34% | 10000 nM 0.84%

Oc1ccc(Cl)cc1 [parachlorophenol]
inactive: 1 nM 1.78% | 8.33 nM -0.13% | 100 nM 1.68% | 833.33 nM 2.25% | 10000 nM -1.37%

Clc1ccc(COC(Cn2ccnc2)c2ccc(Cl)cc2Cl)cc1 (stereo not given) [econazole]
inactive: 1 nM 1.49% | 8.33 nM 1.04% | 100 nM 0.94% | 833.33 nM 3.08% | 10000 nM -1.91%

N#Cc1cc(CN2CCC(Nc3ncnc4sc(Cl)cc34)CC2)ccc1F
inactive: 1 nM 6.81% | 8.33 nM 8.07% | 100 nM 7.98% | 833.33 nM 1.59% | 10000 nM 0.56%

CCCCc1nc(C)c(CC(=S)N(C)C)c(=O)n1Cc1ccc(-c2ccccc2-c2nnn[nH]2)cc1 [fimasartan]
inactive: 1 nM 0.68% | 8.33 nM -0.83% | 100 nM -1.61% | 833.33 nM 1.46% | 10000 nM -0.45%

O=C(NC(NC(=S)Nc1ccc(F)c([N+](=O)[O-])c1)C(Cl)(Cl)Cl)C(c1ccccc1)c1ccccc1 (stereo not given)
inactive: 1 nM -2.82% | 8.33 nM -2.75% | 100 nM 0.28% | 833.33 nM -7.06% | 10000 nM -5.53%

COC(=O)N[C@H](C(=O)N1CCC[C@H]1C(=O)Nc1ccc([C@@H]2CC[C@@H](c3ccc(NC(=O)[C@@H]4CCCN4C(=O)[C@@H](NC(=O)OC)C(C)C)cc3)N2c2ccc(C(C)(C)C)cc2)cc1)C(C)C [ombitasvir]
inactive: 1 nM -0.82% | 8.33 nM -0.6% | 100 nM -0.7% | 833.33 nM -1.11% | 10000 nM -1.21%

CCCCCCCCCCCCCCCC(=O)OC(C)C [isopropyl-palmitate]
inactive: 1 nM -1.17% | 8.33 nM -0.59% | 100 nM 0.66% | 833.33 nM 1.48% | 10000 nM -2.42%

CC(C)CC(N)=O [isovaleramide]
inactive: 1 nM 1.36% | 8.33 nM -1.79% | 100 nM 1.18% | 833.33 nM 0.06% | 10000 nM 0.19%

CCC[C@H](N[C@H]1CCc2cc(F)cc(F)c2C1)C(=O)Nc1cn(C(C)(C)CNCC(C)(C)C)cn1
inactive: 1 nM 2.54% | 8.33 nM -2.77% | 100 nM -1.3% | 833.33 nM -9.66% | 10000 nM -10.1%

C[C@]12Cc3c[nH]nc3C[C@@H]1CC[C@@H]1[C@@H]2CC[C@@]2(C)[C@H]1CC[C@]2(C)O [stanozolol]
inactive: 1 nM -3.58% | 8.33 nM -5.17% | 100 nM -4.66% | 833.33 nM -3.19% | 10000 nM -5.61%

CC(=O)N(O)C/C=C/c1cccc(Oc2ccccc2)c1
inactive: 1 nM 2.1% | 8.33 nM 2.16% | 100 nM 1.66% | 833.33 nM -0.73% | 10000 nM -2.02%

CC(C)(C)c1cc(C(C)(C)C)c(NC(=O)c2c[nH]c3ccccc3c2=O)cc1O [ivacaftor]
inactive: 1 nM -1.65% | 8.33 nM 1.11% | 100 nM -2.96% | 833.33 nM -10.4% | 10000 nM -4.71%

Cn1c(=O)c2[nH]c(Br)nc2n(C)c1=O [pamabrom]
inactive: 1 nM 1.59% | 8.33 nM 0.19% | 100 nM 1.39% | 833.33 nM 1.95% | 10000 nM -3.72%

CCC1NC(=O)c2cc(S(N)(=O)=O)c(Cl)cc2N1 (stereo not given) [quinethazone]
inactive: 1 nM -8.29% | 8.33 nM -6.61% | 100 nM -4.32% | 833.33 nM -5.24% | 10000 nM -5.16%

O=c1cccc2n1C[C@@H]1CNC[C@H]2C1 [cytisine]
inactive: 1 nM 1.86% | 8.33 nM 0.43% | 100 nM -2.65% | 833.33 nM -1.32% | 10000 nM -2.16%

CCOC(=O)[C@H](CCc1ccccc1)N[C@@H](C)C(=O)N1C(=O)N(C)C[C@H]1C(=O)O [imidapril]
inactive: 1 nM -1.07% | 8.33 nM 0.74% | 100 nM 0.36% | 833.33 nM -0.5% | 10000 nM -1.28%

O=c1[nH]ccc2cc(OC3CCNCC3)ccc12
inactive: 1 nM 1.91% | 8.33 nM 0.89% | 100 nM -0.08% | 833.33 nM -3.34% | 10000 nM -7.36%

CCCN(CCC)C(=O)C(CCC(=O)O)NC(=O)c1ccccc1 (stereo not given) [proglumide]
inactive: 1 nM 2.27% | 8.33 nM -2.46% | 100 nM -0.81% | 833.33 nM 2.34% | 10000 nM -1.09%

COc1ccc(CN(CCN(C)C)c2ncccn2)cc1 [thonzylamine]
inactive: 1 nM 0.64% | 8.33 nM 0.52% | 100 nM 0.24% | 833.33 nM 3.55% | 10000 nM -0.17%

Cc1ccc(C)c([C@H](O)CNC(C)C)c1 [benzenemethanol,-2,5-dimethyl-[[(1-methylethyl)amino]methyl]]
inactive: 1 nM -1.13% | 8.33 nM 2.02% | 100 nM 0.03% | 833.33 nM 0.15% | 10000 nM 1.34%

CCCCNC(=O)NS(=O)(=O)c1ccc(C)cc1 [tolbutamide]
inactive: 1 nM 0.11% | 8.33 nM 0.83% | 100 nM -0.09% | 833.33 nM 0.89% | 10000 nM -0.3%

CC(C)(N)c1cc(C(=O)N[C@@H]2CCc3ccc(Oc4ccnc5c4CCC(=O)N5)cc3C2)cc(C(F)(F)F)c1
inactive: 1 nM 0.3% | 8.33 nM 1.69% | 100 nM 1.9% | 833.33 nM -3.12% | 10000 nM -8.56%

C[N+](C)(C)[C@@H](Cc1c[nH]c(=S)[nH]1)C(=O)O [L-ergothioneine]
inactive: 1 nM 1.26% | 8.33 nM -1.22% | 100 nM 2.33% | 833.33 nM 2.82% | 10000 nM 0.9%

O=C(O)CN1C(=O)c2cccc3cccc(c23)C1=O [alrestatin]
inactive: 1 nM 5.18% | 8.33 nM 3.1% | 100 nM 3.59% | 833.33 nM 4.81% | 10000 nM 1.83%

Oc1cccc(O)c1 [resorcinol]
inactive: 1 nM -6.66% | 8.33 nM -5.24% | 100 nM -4.73% | 833.33 nM -2.6% | 10000 nM -2.66%

Cn1c(COP(=O)(NCCBr)NCCBr)cnc1[N+](=O)[O-]
inactive: 1 nM -3.18% | 8.33 nM -1.04% | 100 nM 0.12% | 833.33 nM -0.54% | 10000 nM -3.06%

NCCS [cysteamine]
inactive: 1 nM 1.07% | 8.33 nM 0.1% | 100 nM 0.28% | 833.33 nM -1.61% | 10000 nM -4.62%

CC(Cc1cccc(C(F)(F)F)c1)NCCOC(=O)c1ccccc1 (stereo not given) [benfluorex]
inactive: 1 nM 0.5% | 8.33 nM 0.35% | 100 nM -0.24% | 833.33 nM -1.03% | 10000 nM 0.26%

CC(=O)OCC(=O)[C@H]1CC[C@H]2[C@@H]3CCC4=CC(=O)CC[C@]4(C)[C@H]3CC[C@]12C [deoxycorticosterone-acetate]
inactive: 1 nM -2.24% | 8.33 nM 0.58% | 100 nM -1.58% | 833.33 nM -4.23% | 10000 nM -0.48%

CCN[C@H]1C[C@H](C)S(=O)(=O)c2sc(S(N)(=O)=O)cc21 [dorzolamide]
inactive: 1 nM -0.7% | 8.33 nM -3.23% | 100 nM -4.56% | 833.33 nM -1.92% | 10000 nM -1.06%

CN1CCN(C(=O)c2cc3cc(Cl)ccc3[nH]2)CC1
inactive: 1 nM -0.68% | 8.33 nM 0.59% | 100 nM -1.58% | 833.33 nM -1.48% | 10000 nM -1.13%

c1ccc(CCCCN2CCC(c3ccccc3)CC2)cc1
inactive: 1 nM -1.33% | 8.33 nM -0.15% | 100 nM 2.71% | 833.33 nM 1.08% | 10000 nM -0.99%

CCCC(=O)O[C@]1(C(=O)CO)CC[C@H]2[C@@H]3CCC4=CC(=O)CC[C@]4(C)[C@H]3[C@@H](O)C[C@@]21C [hydrocortisone-butyrate]
inactive: 1 nM -1.77% | 8.33 nM 1.01% | 100 nM 3.36% | 833.33 nM 5.42% | 10000 nM 0.11%
